Source: the OligoGym collection

These sequences were tested against ZNF384 (assay: pooled miR-30 sensor sort-seq; sequence = guide strand). Settings: shRNA.
Further: reference of the scale not given here.

Sequence | sensor-assay potency score (higher = more potent)
TTGAGCCTGAGCCTGAGCCTGG | -0.986
ATAAGGGTCATTCATCTCGGGC | -1.42
ATTTGTATGGTCTATCACCAGT | -0.958
TTATCTTTGTTGTGTTGCCGTC | 0.0211
TTGGAGTAGAATGTCAGTGAGC | -0.969
TTGGACTCTGTGTCCATACTGA | -0.198
ATCTTGTTGATGAACATTGTGT | -0.823

These sequences were tested against ZNF428 in the same assay as above. Settings: shRNA.

Sequence | sensor-assay potency score (higher = more potent)
TCTGAGAGAGTGTATTCTGAAT | -1.43
TCTAAGACAACACAGACCGGCA | -0.807
TCATCATCTTCTTCCAAGCTGG | -0.45
TCACCTTGTAGCCAGGATCATA | -1.68
TGAATCAGAGGAATGCTCGGGG | 0.32
TCATCTTCTTCCAAGCTGGCGT | -0.345
TTCTTCCTCTTCGGAGTCCGGC | -1.03
TAAGACAACACAGACCGGCAGT | 0.279
ATATTCAGGATCGTCAGTGGTC | -0.14
AGAGAGTGTATTCTGAATCAGA | -1.95
TTCTAAGACAACACAGACCGGC | 0.28
TTCCTCTTCGGAGTCCGGCTCT | -0.361

Each sequence was assayed against ZNF471 in the same assay as above. Settings: shRNA.

Sequence | sensor-assay potency score (higher = more potent)
TGTGACATCTCTGATGTCGAGC | -0.679
TTTGCCAGTGTGACATCTCTGA | -0.159
TAAACATCTCATGACTTCCCAT | -0.174
TAACTTTCTTCTGAACGCCTTC | -0.31
TTGATGTTGAGTAAGATTGGAA | -0.353
TTTCTTGTGTTTTATTACCATA | -1.3
TACTCTTTGATGCTGAGTGAGT | -0.705
TTCTCTGATGTACAGTACGGGA | -1.32
TTCTCCAACATCATACTCCTGT | 0.565
TTAAGGATAACTTTCTTCTGAA | -0.561

The sequences below were run against ZNF480 in the same assay as above. Settings: shRNA.

Sequence | sensor-assay potency score (higher = more potent)
TTGATGTTTAGTAAGGCTGGAA | -0.447
TGAATTGTAACTAAAAACCTTG | -0.76
TTAGTGATAACTTGTGTCTGAA | -0.0434
TTGAATTGTAACTAAAAACCTT | -0.157
TTCATCTGGAAATAGCTCCAGT | 0.626
TAACTTGTGTCTGAATGCCTTG | -0.708
TTTCTGATGTCGTACAAGGAGC | -1.17
TTTCAACTTGATTACATCCATT | -1.17
TAATTGGTTTGTCTTCTGCATT | -1.51
TTCTCTAAGGTGTACTTTCTGT | -0.808
